Records with an inconclusive call do not appear. Activity calls are given as the source filed them. Unless noted, calls follow the shape of the full dose curve.

Assay [1] is described as follows: Nuclear factor erythroid 2-related factor 2/antioxidant responsive element (Nrf2/ARE) small molecule agonists: luciferase reporter gene qHTS assay in human keratinocytes (AID 1919969). Also: nearly all actives have a fitted effect of over 35% in size.
Assay [2] concerns the target Gonadotropin-releasing hormone receptor (Homo sapiens) (UniProt P30968). Briefly: Human gonadotropin-releasing hormone receptor (GnRHR) small molecule agonists, calcium flux assay in GnRHR-HEK293 cells (AID 1920063). Also: nearly all actives have a fitted effect of over 35% in size. In outline:
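Tox21-format agonist screen using human GnRHR-expressing HEK293 cells and a fluorescent calcium dye; kinetic 3-min fluorescence reading after compound addition, 15-point concentration series run in triplicate.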

In assay [3] the target is KiSS-1 receptor (Homo sapiens) (UniProt Q969F8). Briefly: Human kisspeptin (KISS1R) small molecule agonists, calcium flux assay in KISS1R-HEK293 cells (AID 1920064; active = well fitted activation curve with a large enough effect in the repeat runs). In short, it runs like this: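 Intracellular calcium mobilization in KISS1R-HEK293 cells was recorded by fluorescence (Ex/Em 480/540) for 3 min following compound addition to cells pre-loaded 1 h with calcium dye.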
KiSS-1 receptor (Homo sapiens), sequence (Q969F8 whole entry, looked up): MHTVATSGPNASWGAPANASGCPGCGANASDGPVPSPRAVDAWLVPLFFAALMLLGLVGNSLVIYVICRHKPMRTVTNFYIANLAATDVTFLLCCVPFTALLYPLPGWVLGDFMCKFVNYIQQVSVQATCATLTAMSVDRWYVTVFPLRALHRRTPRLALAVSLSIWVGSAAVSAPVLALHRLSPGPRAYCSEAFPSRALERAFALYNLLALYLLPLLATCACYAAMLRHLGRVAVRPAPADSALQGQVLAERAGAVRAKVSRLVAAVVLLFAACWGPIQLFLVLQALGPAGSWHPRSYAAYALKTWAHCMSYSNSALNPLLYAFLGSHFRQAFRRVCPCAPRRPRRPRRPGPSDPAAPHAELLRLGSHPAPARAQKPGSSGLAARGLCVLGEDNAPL

The nature of assay [4]: G protein-coupled receptor (GPCR) small molecule agonists, calcium flux assay: HEK293 wild type cell line counter screen (AID 1920065). In short, it runs like this: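 In this agonist-mode screen, ATP is the positive control and DMSO the vehicle. Cells grow 18 h before a 1 h dye incubation at 37 C; signal is taken at Ex/Em 480/540 over 3 min.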
Assay [5] can be described thus: p53 small molecule agonists, cell-based qHTS assay with human liver microsomes (AID 1963577).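 Also: p53 response element beta-lactamase reporter cells with liver microsomes plus NADPH.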 In outline: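 16 h, 37 C exposure of p53RE-bla cells to compounds with human liver microsomes and NADPH (0.5 mg/mL final each); detection via LiveBLAzer mixture, 2 h dark at room temperature.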
A short description of assay [6]: p53 small molecule agonists, cell-based qHTS assay with rat liver microsomes (AID 1963578). In outline: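 With rat liver microsomes and NADPH present (0.5 mg/mL final each), p53RE-bla cells are treated with compound for 16 h at 37 C. LiveBLAzer detection mixture is then applied for 2 h at room temperature in the dark.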
Assay [7] is described as follows: p53 small molecule agonists, cell-based qHTS assay with human liver microsomes: qHTS cell viability counter screen (AID 1963579). Also: nearly all actives have a fitted effect of over 45% in size. In outline: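 In this multiplexed counter screen, the reporter plates were subsequently treated with CellTiter-Glo so that cell viability, reflected by luminescence, could be recorded for p53RE-bla cells dosed 16 h with compounds under microsomal activation (HLM and NADPH).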

Assay [8] in a line: p53 small molecule agonists, cell-based qHTS assay with rat liver microsomes: qHTS cell viability counter screen (AID 1963580). Also: nearly all actives have a fitted effect of over 45% in size. In short, it runs like this: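 Intracellular ATP, by CellTiter-Glo luminescence, defines viability. HCT-116 p53RE-bla cells, 4,000 per well, were compound-treated in the presence of rat liver microsomes and NADPH for 16 h at 37 C.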
A short description of assay [9]: p53 small molecule agonists, cell-based qHTS assay: qHTS cell viability counter screen (AID 1963581). Also: nearly all actives have a fitted effect of over 45% in size. In outline: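 Compounds are pinned onto HCT-116 p53RE-bla cells and left 16 h at 37 C. Following the reporter FRET read, ATP is quantified by CellTiter-Glo luminescence after 30 min at room temperature.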
Assay [10] in a line: p53 small molecule agonists, cell-based qHTS assay (AID 1963582; active = well fitted activation curve with a large enough effect in the signal ratio in the repeat runs, not every such curve was filed as active; the % refers to the signal ratio). In short, it runs like this: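 Agonist activity was scored from beta-lactamase FRET fluorescence in p53RE-bla cells treated 16 h at 37 C with compounds in DMSO, substrate incubation being 2 h at room temperature.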
The target in assay [11] is 5-hydroxytryptamine receptor 2A (Homo sapiens) (UniProt P28223). As to the kind of experiment: 5-hydroxytryptamine receptor 2A (HTR2A) small molecule antagonists, cell-based qHTS assay (AID 1963586). Also: nearly all actives have a fitted effect of over 45% in size. Also: potency is read from the fitted curve at half-maximal effect. In outline:
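Antagonist-mode intracellular calcium assay: DOI (4 nM) added after 5 min compound pre-incubation at room temperature to dye-loaded HTR2A-CHO cells. Fluorescence followed for 3 min, sampled every second.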

For assay [12] the target is unchanged. Briefly: 5-hydroxytryptamine receptor 2A (HTR2A) small molecule agonists, cell-based qHTS assay (AID 1963587). Also: nearly all actives have a fitted effect of over 30% in size. In short, it runs like this:
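Kinetic calcium-flux fluorescence (2 min, 1 sec intervals) after compound addition in agonist mode. HTR2A-CHO cells were cultured 18 h, then dye-loaded 1 h at 37 C.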

Assay [13] concerns the target Muscarinic acetylcholine receptor M1 (Homo sapiens) (UniProt P11229). As to the kind of experiment: Cholinergic receptor muscarinic 1 (CHRM1) small molecule antagonists, cell-based qHTS assay (AID 1963588). Also: nearly all actives have a fitted effect of over 40% in size. In short, it runs like this:
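CHRM1-CHO calcium-flux assay, antagonist mode. Cells were seeded 18 h, dye-loaded 1 h at 37 C and given compound for 5 min at RT, then acetylcholine was added at 50nM. FDSS fluorescence was read 3 min; 15 concentrations, three runs.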

The target is the same in assay [14]. Briefly: Cholinergic receptor muscarinic 1 (CHRM1) small molecule agonists, cell-based qHTS assay (AID 1963589). Also: nearly all actives have a fitted effect of over 35% in size. In short, it runs like this:
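Stable CHRM1-CHO cells (human receptor) were incubated 18 h, dye-loaded for 1 h at 37 C and exposed to test compounds for agonist activity, with calcium-dependent fluorescence followed kinetically.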

Assay [15] is described as follows: cAMP Responsive Elements (CRE) small molecule agonists, cell-based qHTS assay (AID 1963590). In short, it runs like this:
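FRET-based beta-lactamase readout (LiveBLAzer B/G, 2 h RT) quantified CRE activation in HEK 293T CRE-bla cells after 3 h treatment with DMSO-dissolved compounds.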

Assay [16] is described as follows: cAMP Responsive Elements (CRE) small molecule antagonists, cell-based qHTS assay (AID 1963591; active = well fitted inhibition curve with a large enough effect in the signal ratio in the repeat runs, not every such curve was filed as active; the % refers to the signal ratio). In short, it runs like this:
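qHTS in CRE-bla HEK 293T cells: compound in DMSO, then 0.25 uM NKH477 (final), 3 h at 37 °C/5% CO2; beta-lactamase FRET read-out after 2 h substrate incubation.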

The target of assay [17] is Beta-2 adrenergic receptor (Homo sapiens) (UniProt P07550). As to the kind of experiment: Adrenergic beta2 receptor (ADRB2) small molecule antagonists, cell-based qHTS assay (AID 1963592). Also: series mostly up to about 92 µM; nearly all actives have a fitted effect of over 50% in size. In outline:
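Cells (CHO, stable ADRB2 overexpression) incubated 18-20hr at 37C; compounds added from DMSO; agonist mix (1nM isoproterenol, 100uM IBMX, 25uM Ro-20-1724) added; 0.5hr RT; d2-cAMP and anti-cAMP-cryptate added; 1hr RT; 665/615 nm read.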

Assay [18] has as its target D(2) dopamine receptor (Homo sapiens) (UniProt P14416). As to the kind of experiment: Dopamine D2 receptor (DRD2) small molecule agonists, cell-based qHTS assay (AID 1963594). Also: nearly all actives have a fitted effect of over 35% in size. In short, it runs like this:
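cAMP accumulation in DRD2-HEK293 cells measured by HTRF after 1 h detection; compounds added 10 min before NKH477 (200nM […]) forskolin-analogue stimulation, 30 min at room temperature, with Ro20-1724 present at 0.1 mM final.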

Assay [19] shares this target. Briefly: Dopamine D2 receptor (DRD2) small molecule antagonists, cell-based qHTS assay (AID 1963595; active = well fitted inhibition curve with a large enough effect in the signal ratio in the repeat runs, with a control signal flat; the % refers to the signal ratio). In short, it runs like this:
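DRD2-HEK293; 0.1 mM Ro20-1724; cpd 10 min RT; NKH477 200 nM + quinpirole 12 nM, 30 min RT; HTRF cAMP (cAMP-d2/anti-cAMP cryptate), 665/620 nm ratio after 1 h.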

Assay [20] has as its target Beta-2 adrenergic receptor (Homo sapiens) (UniProt P07550). As to the kind of experiment: Adrenergic beta2 receptor (ADRB2) small molecule agonists, cell-based qHTS assay (AID 1963593).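 Also: CHO cells stably overexpressing human ADRB2.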 In outline:
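CHO cells stably over-expressing ADRB2 were plated overnight at 37C, then dosed with compounds plus a stimulation mix containing 100uM IBMX and 25uM Ro-20-1724 for 0.5hr at room temperature. cAMP was measured by HTRF competition, 1hr.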

5-hydroxytryptamine receptor 2A (Homo sapiens), sequence (P28223 whole entry, looked up): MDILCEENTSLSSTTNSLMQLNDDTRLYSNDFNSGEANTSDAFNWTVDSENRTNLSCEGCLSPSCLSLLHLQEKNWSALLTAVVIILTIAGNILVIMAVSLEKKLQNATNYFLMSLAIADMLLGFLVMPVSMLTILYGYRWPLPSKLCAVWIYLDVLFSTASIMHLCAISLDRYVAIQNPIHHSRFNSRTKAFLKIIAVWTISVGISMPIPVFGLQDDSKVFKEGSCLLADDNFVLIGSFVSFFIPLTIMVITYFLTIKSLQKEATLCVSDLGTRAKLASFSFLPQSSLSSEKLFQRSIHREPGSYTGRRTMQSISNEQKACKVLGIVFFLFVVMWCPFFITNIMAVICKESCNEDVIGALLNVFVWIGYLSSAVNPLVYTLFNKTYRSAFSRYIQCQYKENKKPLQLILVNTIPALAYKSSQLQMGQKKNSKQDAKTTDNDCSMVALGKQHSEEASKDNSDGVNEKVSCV
Muscarinic acetylcholine receptor M1 (Homo sapiens), sequence (P11229 whole entry, looked up): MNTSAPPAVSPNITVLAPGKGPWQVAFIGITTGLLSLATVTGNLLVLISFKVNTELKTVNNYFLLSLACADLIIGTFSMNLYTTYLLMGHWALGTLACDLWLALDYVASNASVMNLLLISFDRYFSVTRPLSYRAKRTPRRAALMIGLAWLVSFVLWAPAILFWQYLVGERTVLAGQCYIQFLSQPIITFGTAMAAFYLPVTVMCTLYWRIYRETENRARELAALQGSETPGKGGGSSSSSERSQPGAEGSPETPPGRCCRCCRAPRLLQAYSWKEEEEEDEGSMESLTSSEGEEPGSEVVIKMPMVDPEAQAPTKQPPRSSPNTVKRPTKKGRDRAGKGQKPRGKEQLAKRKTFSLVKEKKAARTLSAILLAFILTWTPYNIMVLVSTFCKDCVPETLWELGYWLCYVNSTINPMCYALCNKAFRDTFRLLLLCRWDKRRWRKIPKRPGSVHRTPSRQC
Gonadotropin-releasing hormone receptor (Homo sapiens), sequence (P30968 whole entry, looked up): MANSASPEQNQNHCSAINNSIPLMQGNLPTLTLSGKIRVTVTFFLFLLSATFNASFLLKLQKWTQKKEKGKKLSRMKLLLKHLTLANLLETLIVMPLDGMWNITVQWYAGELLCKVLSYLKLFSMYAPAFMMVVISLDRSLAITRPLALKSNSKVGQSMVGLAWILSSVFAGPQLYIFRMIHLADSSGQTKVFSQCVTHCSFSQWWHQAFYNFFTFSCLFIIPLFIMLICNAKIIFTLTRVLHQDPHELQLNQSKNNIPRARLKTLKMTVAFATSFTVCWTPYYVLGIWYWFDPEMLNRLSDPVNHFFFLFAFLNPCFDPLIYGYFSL
Beta-2 adrenergic receptor (Homo sapiens), sequence (P07550 whole entry, looked up): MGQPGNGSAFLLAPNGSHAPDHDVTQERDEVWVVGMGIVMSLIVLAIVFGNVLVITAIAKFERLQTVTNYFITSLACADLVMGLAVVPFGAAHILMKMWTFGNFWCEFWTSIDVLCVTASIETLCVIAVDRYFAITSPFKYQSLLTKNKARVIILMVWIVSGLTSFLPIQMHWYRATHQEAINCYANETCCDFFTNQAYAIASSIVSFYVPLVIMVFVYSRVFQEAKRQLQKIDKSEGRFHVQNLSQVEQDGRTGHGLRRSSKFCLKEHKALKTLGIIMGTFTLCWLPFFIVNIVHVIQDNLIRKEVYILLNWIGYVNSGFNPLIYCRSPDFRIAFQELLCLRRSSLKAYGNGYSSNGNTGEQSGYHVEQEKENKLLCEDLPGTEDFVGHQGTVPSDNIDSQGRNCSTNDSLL
D(2) dopamine receptor (Homo sapiens), sequence (P14416 whole entry, looked up): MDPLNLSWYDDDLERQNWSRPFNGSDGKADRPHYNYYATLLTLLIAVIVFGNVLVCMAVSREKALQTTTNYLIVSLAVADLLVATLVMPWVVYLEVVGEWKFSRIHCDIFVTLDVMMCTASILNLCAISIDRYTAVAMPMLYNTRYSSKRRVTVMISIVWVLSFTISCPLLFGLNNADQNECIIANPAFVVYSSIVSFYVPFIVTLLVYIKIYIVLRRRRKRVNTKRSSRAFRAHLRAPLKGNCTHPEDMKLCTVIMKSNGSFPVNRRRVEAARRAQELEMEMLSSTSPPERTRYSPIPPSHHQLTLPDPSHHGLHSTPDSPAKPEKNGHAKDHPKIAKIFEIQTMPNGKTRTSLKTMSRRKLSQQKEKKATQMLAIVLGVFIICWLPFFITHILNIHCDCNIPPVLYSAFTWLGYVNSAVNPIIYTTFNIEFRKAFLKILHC

For the compound `NC(=O)N[C@@H](CCC(=O)O)C(=O)O`, the Potency result in assay [1], in assay [2], in assay [3], in [4], in [5] and in assay [6] was “inactive” each time. The Potency result in [7], in assay [8], in assay [9], in assay [10], in assay [12] and in assay [13] was “inactive” throughout. For the same compound, the Potency entry in assay [14], in assay [15], in [16], in assay [17] and in assay [18] was “inactive” throughout. Further, the Potency in assay [11] was 8.18 µM (active).
On to `COc1cc(/C=C/C(N)=O)cc(OC)c1OC`, for which the Potency entry in assay [1], in assay [2], in [3], in assay [4], in [5] and in assay [6] was “inactive” in each case. The Potency result in [7], in [8], in assay [9], in assay [10], in [11] and in assay [12] was “inactive” in each case. For the same compound, the Potency result in assay [13], in assay [14], in assay [15], in assay [17], in [18] and in assay [19] was “inactive” each time.
For the compound `C1CCCNCCC1`, the Potency entry in assay [1], in [2], in assay [3], in [4], in assay [5] and in assay [6] was “inactive” each time. Besides, the Potency entry in assay [7], in assay [8], in [9], in assay [10], in assay [11] and in assay [12] was “inactive” throughout. In addition, the Potency result in assay [13], in [14], in assay [15], in assay [16], in assay [17] and in [18] was “inactive” each time. For the same compound, the Potency entry in [19] was “inactive”.
For the compound `CC(C)(C)NC(N)=O`, the Potency entry in assay [1], in [2], in [3], in [4], in [5] and in assay [6] was “inactive” each time. Moreover, the Potency entry in [7], in assay [8], in assay [9], in assay [10], in [11] and in assay [12] was “inactive” in each case. Moreover, the Potency result in assay [13], in [14], in assay [15], in [16], in assay [17] and in assay [18] was “inactive” throughout. Also, the Potency result in assay [19] is “inactive”.
For the compound `COc1ccc2cccc(CCNC(C)=O)c2c1`, the Potency entry in [1], in [2], in [3], in assay [4], in assay [5] and in assay [6] was “inactive” in each case. Besides, the Potency result in assay [7], in [8], in assay [9], in [10], in assay [11] and in assay [12] was “inactive” throughout. For the same compound, the Potency entry in assay [14], in assay [15], in [16], in assay [17], in assay [20] and in assay [18] was “inactive” in each case. Moreover, the Potency result in assay [19] was “inactive”.
In the case of `CCO[Si](C)(OCC)OCC`, the Potency result in assay [1], in [2], in assay [3], in assay [4], in [5] and in assay [6] was “inactive” in each case. The Potency result in [7], in [8], in assay [9], in assay [10], in [11] and in assay [12] was “inactive” in each case. The Potency result in assay [13], in assay [14], in assay [15], in [16], in [17] and in assay [20] was “inactive” in each case. The Potency entry in assay [18] and in assay [19] was “inactive” throughout.
In the case of `CCNc1cc(O)ccc1C`, the Potency entry in assay [1], in assay [2], in assay [3], in assay [4], in assay [5] and in assay [6] was “inactive” throughout. The Potency entry in assay [7], in assay [8], in assay [9], in assay [10], in assay [11] and in assay [12] was “inactive” in each case. Moreover, the Potency entry in [13], in assay [14], in assay [15], in assay [17], in assay [20] and in assay [18] was “inactive” in each case.

The values above are taken from PubChem BioAssay (Tox21).
